# Gal4-VP16 FLuc – counter-screen for ROR gamma inhibitors: Gal4-VP16 reporter. Drosophila S2 Gal4-VP16 UAS-luciferase, luminescence, 20 h. Potency, µM (series often up to 53.6 µM), usual class: inhibitors. 3.5% of 310,000 active. AID 2546;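 also: Gal4-VP16 expression switched on by copper sulfate through the metallothionein promoter; nearly all actives have a fitted effect of over 50% in size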
# ELG1 repair inh – ELG1-dependent DNA repair inhibition; HEK293T ELG1-luciferase reporter, luminescence, 16 h; DNA damage induced by 5-fluorouridine; Potency, µM (titrated, usually from 46.1 µM), most hits filed as inhibitors; AID 504467; 2.3% of 330,000 active; also: nearly all actives have a fitted effect of over 55% in size
#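 Reporter activity after DNA damage by 5-fluorouridine is monitored. Compound-treated cells incubate 16 hr at 37 °C, then ONE-Glo is added for 30 min before luminescence reading.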
# ALOX12 inh – inhibitors of human 12S-lipoxygenase ALOX12; P18054; purified 12hLO, xylenol orange hydroperoxide absorbance; Potency, µM (highest dose often 108 µM), usual class: inhibitors; 1.1% of 580,000 active
#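 Purified human 12hLO (150 nM final) in 25 mM Hepes, 0.01% Triton X-100, pH 7.0 was preincubated 15 min at room temperature with compound. Then 40 uM arachidonic acid was added, 30 min. Hydroperoxide was read by Fe-XO absorbance ratio 573/405 nm.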
# TDP1 cell noCPT – qHTS for Inhibitors of human tyrosyl-DNA phosphodiesterase 1 (TDP1): qHTS in cells in absence of CPT; 15% of 420,000 active; Potency, µM (series often up to 46.2 µM), hits mostly inhibitors; AID 686978, 2013; DT40 Tdp1-/- hTDP1 cells, no CPT, ATP luminescence, 48 h; also: nearly all actives have a fitted effect of over 55% in size
#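 No-CPT arm: Tdp1-/-;hTDP1 DT40 cells (400/well) plus compounds, incubated ≥48 hr at 37 °C. Readout CellTiter-Glo luminescence.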
# TDP1 cell CPT – growth inhibition of DT40 Tdp1-/-;hTDP1 cells with camptothecin (screen for TDP1 inhibitors); Potency, µM (top dose mostly 46.2 µM), usual class: inhibitors; 12% of 420,000 active; chicken DT40 Tdp1-/-;hTDP1 cells + 20 nM CPT, ATP luminescence, 48 h; also: nearly all actives have a fitted effect of over 55% in size
#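 Chicken DT40 Tdp1-/- cells complemented with human TDP1, 400 cells/well, exposed to compounds plus 20 nM camptothecin for at least 48 h at 37 C; viability read as ATP content by CellTiter-Glo luminescence.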
# RORgamma inh – blocks mouse ROR gamma transcriptional activity; P51450; Drosophila S2 Gal4-RORgamma UAS-luciferase reporter, 20 h; Potency, µM (top dose mostly 53.6 µM), usual class: inhibitors; 5.4% of 310,000 active; also: nearly all actives have a fitted effect of over 60% in size
# Target sequence (P51450 whole entry, looked up, the tested form may be a part): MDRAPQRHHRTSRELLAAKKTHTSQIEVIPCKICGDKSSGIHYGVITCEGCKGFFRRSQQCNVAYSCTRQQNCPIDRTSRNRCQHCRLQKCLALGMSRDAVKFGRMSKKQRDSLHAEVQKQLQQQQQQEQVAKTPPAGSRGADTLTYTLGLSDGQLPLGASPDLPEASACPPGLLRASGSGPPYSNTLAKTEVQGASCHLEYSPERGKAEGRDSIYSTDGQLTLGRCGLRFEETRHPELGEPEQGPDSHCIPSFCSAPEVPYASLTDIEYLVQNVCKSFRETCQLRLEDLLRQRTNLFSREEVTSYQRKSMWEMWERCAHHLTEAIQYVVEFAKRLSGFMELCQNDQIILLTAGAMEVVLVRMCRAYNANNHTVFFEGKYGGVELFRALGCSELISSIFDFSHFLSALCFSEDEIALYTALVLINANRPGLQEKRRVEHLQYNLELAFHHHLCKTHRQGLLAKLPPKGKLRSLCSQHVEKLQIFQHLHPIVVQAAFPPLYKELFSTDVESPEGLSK
#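 Stably transfected Drosophila Schneider cells are the test system, with ROR gamma fused to Gal4 and luciferase under UAS control; luminescence is read after 20 hr of 700 uM copper sulfate induction at ambient temperature.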
# Numbers stand for hits; – = inactive; ? = inconclusive; · = no result given; ! = not confirmed by another sample; [ ] = remark or other dose. A selection: hits, their analogues and other compounds. The true share with any hit is near 15%. Calls follow the shape of the dose curve; as a rule, active = well fitted curve in the direction sought with a large enough effect; inconclusive = small, poorly fitted or top-dose-only effect, or another doubt; inactive = no such curve, though single readings can be large; an effect the other way counts as inactive or inconclusive.
SMILES,Gal4-VP16 FLuc,ELG1 repair inh,ALOX12 inh,TDP1 cell noCPT,TDP1 cell CPT,RORgamma inh
CN(C)C(=O)CO,·,·,–,·,·,·
O=C(Nc1ccccc1Cl)c1cc2ccccc2o/c1=N\O,?,?,–,10.3µM,?,?
CCOC(=O)/C(=N\Nc1ncnc2ccccc12)c1ccc(C)cc1,13µM,?,–,–,–,5.6µM
O=C1C(=O)c2ccccc2C(O)=C1CCCCl,?,18µM,·,4.1µM,5.8µM,?
CC(C)C(=O)Nc1ccc2nc(SCC(=O)N3CCCC3)sc2c1,·,·,–,?,?,·
CCN(CC)c1cc(C)c2cc(NC(=O)c3ccc(OC)c(OC)c3)ccc2n1,·,·,–,23.1µM,20.6µM,·
c1ccc(-c2nn[nH]n2)nc1,–,–,–,–,–,–
O=C(c1ccccc1)c1sc(N2CCOCC2)nc1-c1ccccc1,–,–,–,?,?,–
COc1ccc(C2=NN(C(=O)C(O)c3ccccc3)C(O)(C(F)(F)F)C2)cc1 (stereo not drawn),–,–,–,?,–,–
COc1cccc(/C=N/NC(=O)CNC(=O)CCc2ccccc2)c1O,–,?,–,?,?,?
CCCCc1ncc(-c2c(-c3ccccc3)ncn2CCC2CCCN2C)[nH]1 (stereo not drawn),·,·,–,·,·,·
CCOCCn1c(CN(C)Cc2ccccc2)nc2c1c(=O)n(C)c(=O)n2C,–,?,–,23.1µM,?,–
Cc1ccnc(NC(=O)Cc2ccc(Cl)cc2)c1,·,·,–,·,·,·
CN1c2ccccc2C(C)(C)C12CCCC(=O)N2 (stereo not drawn),–,–,?,?,29µM,–
CC(C)N1C(=O)C2(CCCC2)C1C(=O)N1CCN(c2ncccn2)CC1 (stereo not drawn),·,·,–,·,·,·
Cc1ccc(C(=O)OCC(=O)N2CCC(C)CC2)cc1S(=O)(=O)N1CCCCC1,–,–,?,?,–,–
CCN(CC)c1cc(C)c2cc(NC(=O)c3cccs3)ccc2n1,–,?,–,23.1µM,16.4µM,–
O=C(Nc1ccc(Cl)cc1)c1cc(S(=O)(=O)N2CCc3ccccc32)ccc1F,·,·,?,18.4µM,18.4µM,·
Cc1ccccc1Nc1nn2c(=O)c3ccc(C(=O)NCC(C)c4ccccc4)cc3nc2s1 (stereo not drawn),·,·,–,15µM,15µM,·
Cc1nc2c(C(=O)NC3CCCC3)cnn2c(C)c1Cc1ccccc1Cl,·,·,–,·,·,·
Cc1ccc(C)c(CS(=O)(=O)c2cn(CC(=O)N(C(C)C)C(C)C)c3ccccc23)c1,·,·,–,12µM,15µM,·
O=C(Cn1cnc2ccc(Cl)cc2c1=O)N(C1CCCC1)C1CCS(=O)(=O)C1 (stereo not drawn),·,·,–,·,·,·
COc1cc(CNc2ncnc3c2ncn3[C@H]2CN(Cc3ccc(Cl)cc3)C[C@@H](CO)O2)cc(OC)c1OC,·,·,–,16.4µM,23.1µM,·
Cc1c(CCOC(=O)C2C3CC4CC(C3)CC2C4)sc[n+]1CC(=O)c1ccc(Br)cc1 (stereo not drawn),–,–,39.8µM!,18.4µM,?,–
Cc1cc(Br)cc2c(C(=O)Nc3c(C)n(C)n(-c4ccccc4)c3=O)cc(-c3cccs3)nc12,–[0.365 µM],?,–,16µM,23µM,?
SMILES,Gal4-VP16 FLuc,ELG1 repair inh,ALOX12 inh,TDP1 cell noCPT,TDP1 cell CPT,RORgamma inh
O=C(OCCOc1cccc(Cl)c1)c1cc(S(=O)(=O)N2CCCCC2)ccc1N1CCOCC1,·,5.2µM,?,8.2µM,15µM,·
CC1CCCCC1NC(=O)CS(=O)Cc1coc(-c2ccc(F)cc2)n1 (stereo not drawn),·,·,–,·,·,·
NC(=O)C1CCN(C(=O)/C=C/c2ccc(C(F)(F)F)cc2)CC1,·,·,–,·,·,·
Cc1cc(Cl)c2oc(C(=O)N3CCN(c4ccncc4)CC3)c(C)c2c1,·,·,–,13µM,21µM,·
CCN(c1ccccc1)S(=O)(=O)c1cc2c3c(c1)CCN3C(=O)CC2,·,–,–,·,·,·
COc1ccc(-c2oc3ccccc3c2C#CC(C)(C)O)cc1,·,13µM,?,–,?,·
O=C(CCc1ccccc1)NC1CCN(c2nnc3ccccn23)CC1,·,·,–,·,·,·
COc1cccc(CC2(CO)CCN(C(=O)NC3CCCCC3)CC2)c1,–,?,–,–,23µM,–
COc1ccc(/C=N/Nc2snc(SC)c2C#N)cc1OC,–,?,–,?,16.4µM,–
Cc1ccc(C(=O)n2c(-c3ccccc3)cnc2SCC(=O)Nc2ccc(C)cc2C)cc1,–,?,–,25.9µM,?,?
COc1ccc(S(=O)(=O)N2CCC(c3noc(-c4ccncc4)n3)C2)cc1 (stereo not drawn),·,·,–,·,·,·
Nc1cccc2c1C(=O)N(C(=O)/C=C/c1cccc(F)c1)C2=O,22µM,–,?,?,?,?
c1ccc(OCCCCN2CCC(c3nc4ccccc4s3)CC2)cc1,·,·,0.89µM,·,·,·
Nc1nc(=S)c2ncn([C@H]3O[C@@H](CO)[C@@H](O)[C@@H]3O)c2[nH]1,–,·,·,·,·,–
Cc1nc(-c2ccc(S(=O)(=O)Nc3ccc(C)c(C)c3)cc2)co1,·,·,–,·,·,·
CC1(C(=O)NS(=O)(=O)c2ccccc2Cl)CCN1C(=O)CC(c1ccccc1)c1ccccc1 (stereo not drawn),·,·,–,7.3µM,4.1µM,·
O=C(c1cc(S(=O)(=O)N2CCN(c3ccccc3)CC2)ccc1Cl)N1CCCC(C(F)(F)F)C1 (stereo not drawn),·,–,–,?,15µM,·
COc1ccc(Nc2nc(-c3ccc(OC)cc3)cs2)cc1,–,?,–,–,–,–
O=C(NCc1ccc(Cl)c(Cl)c1)c1cc(C2CCCCN2C(=O)CCc2ccccc2)on1 (stereo not drawn),·,·,–,?,?,·
O=C(NCC1CN(CC2CC2)CC12CN(c1ccccc1)C2)Nc1ccccc1 (stereo not drawn),·,·,–,·,·,·
CCN(CCCNC(=O)c1cc2c(=O)n(C)c3ccccc3c2s1)Cc1ccccc1,·,·,–,21µM,15µM,·
Oc1ccccc1C=NNC(=S)NC1CC2C=CC1C2 (stereo not drawn),·,·,45µM,?,?,·
Cc1cnc(C)c(N2CCC(COc3cnc4c(ccn4CC(N)=O)c3)CC2)n1,·,·,–,·,·,·
Cc1ccc(S(=O)(=O)n2nccc2-c2c(-c3ccccc3)noc2C)cc1,–,?,–,18.4µM,?,?
O=C(CCC1CCCC1)Nc1nc2ccc(F)cc2s1,·,·,–,·,·,·
OC(CNCCc1ccc(C(F)(F)F)cc1)COc1cccc2ccccc12 (stereo not drawn),12.6µM,–,?,?,?,?
Brc1ccc(Nc2nc(-c3cccnc3)cs2)cc1,–,?,?,–,–,–
Cc1cc(C)c2c(=O)n3c(nc2c1)C(Cc1ccccc1)NC(=O)c1cccnc1-3 (stereo not drawn),·,·,?,21µM,?,·
